Among the data in ChEMBL document CHEMBL2218924, “A broad activity screen in support of a chemogenomic map for kinase signalling research and drug discovery” (Biochem J, 2013) are residual activity values, retold here.

In test [1] the target is T1, Testis-specific serine/threonine-protein kinase 1 (Homo sapiens) (UniProt Q9BXA7).
T1 sequence (whole entry): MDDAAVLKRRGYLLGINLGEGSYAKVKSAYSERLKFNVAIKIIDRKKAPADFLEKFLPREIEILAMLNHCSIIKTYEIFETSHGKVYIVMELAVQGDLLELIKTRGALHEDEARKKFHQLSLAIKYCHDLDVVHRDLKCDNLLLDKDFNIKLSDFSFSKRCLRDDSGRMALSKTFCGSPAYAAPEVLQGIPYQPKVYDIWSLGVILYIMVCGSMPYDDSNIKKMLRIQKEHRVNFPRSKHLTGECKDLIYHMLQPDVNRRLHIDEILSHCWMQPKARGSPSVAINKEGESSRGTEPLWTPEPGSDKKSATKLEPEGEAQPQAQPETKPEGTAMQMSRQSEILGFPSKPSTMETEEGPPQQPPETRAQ
The settings on record: at 1 µM.

For test [2], the target named is T1, Testis-specific serine/threonine-protein kinase 1 (Homo sapiens). The settings on record: at 10 µM.
Test [3] deals with T2, Tyrosine-protein kinase Tec (Homo sapiens) (UniProt P42680).
T2 sequence (whole entry): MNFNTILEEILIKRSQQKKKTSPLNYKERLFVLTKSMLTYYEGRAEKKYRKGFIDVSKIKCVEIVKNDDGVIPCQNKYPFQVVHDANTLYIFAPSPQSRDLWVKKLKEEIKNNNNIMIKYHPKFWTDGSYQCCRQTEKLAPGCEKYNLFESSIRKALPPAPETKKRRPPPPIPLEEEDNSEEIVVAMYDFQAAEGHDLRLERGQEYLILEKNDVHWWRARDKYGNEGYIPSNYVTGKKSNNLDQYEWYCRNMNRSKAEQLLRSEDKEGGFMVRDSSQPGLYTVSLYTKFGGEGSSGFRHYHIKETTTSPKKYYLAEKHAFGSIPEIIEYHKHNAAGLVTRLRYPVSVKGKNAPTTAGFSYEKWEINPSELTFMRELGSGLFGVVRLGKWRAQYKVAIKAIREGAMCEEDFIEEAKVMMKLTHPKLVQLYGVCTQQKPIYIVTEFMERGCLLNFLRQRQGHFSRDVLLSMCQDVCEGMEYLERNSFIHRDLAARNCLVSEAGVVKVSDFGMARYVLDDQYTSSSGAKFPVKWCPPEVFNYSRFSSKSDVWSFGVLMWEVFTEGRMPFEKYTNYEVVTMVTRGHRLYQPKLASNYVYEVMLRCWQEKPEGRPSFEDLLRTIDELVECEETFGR
The settings on record: at 1 µM.

Test [4] has as its target T2, Tyrosine-protein kinase Tec (Homo sapiens). The settings on record: at 10 µM.
Test [5] has as its target Angiopoietin-1 receptor (Homo sapiens) (UniProt Q02763). The settings on record: at 1 µM.
Test [6] has the same target. The settings on record: at 10 µM.
In test [7] the target is High affinity nerve growth factor receptor (Homo sapiens) (UniProt P04629). The settings on record: at 1 µM.
The target is the same in test [8]. The settings on record: at 10 µM.
The target of test [9] is BDNF/NT-3 growth factors receptor (Homo sapiens) (UniProt Q16620). The settings on record: at 1 µM.
For test [10] the target is unchanged. The settings on record: at 10 µM.
The target of test [11] is T3, Tyrosine-protein kinase TXK (Homo sapiens) (UniProt P42681).
T3 sequence (whole entry): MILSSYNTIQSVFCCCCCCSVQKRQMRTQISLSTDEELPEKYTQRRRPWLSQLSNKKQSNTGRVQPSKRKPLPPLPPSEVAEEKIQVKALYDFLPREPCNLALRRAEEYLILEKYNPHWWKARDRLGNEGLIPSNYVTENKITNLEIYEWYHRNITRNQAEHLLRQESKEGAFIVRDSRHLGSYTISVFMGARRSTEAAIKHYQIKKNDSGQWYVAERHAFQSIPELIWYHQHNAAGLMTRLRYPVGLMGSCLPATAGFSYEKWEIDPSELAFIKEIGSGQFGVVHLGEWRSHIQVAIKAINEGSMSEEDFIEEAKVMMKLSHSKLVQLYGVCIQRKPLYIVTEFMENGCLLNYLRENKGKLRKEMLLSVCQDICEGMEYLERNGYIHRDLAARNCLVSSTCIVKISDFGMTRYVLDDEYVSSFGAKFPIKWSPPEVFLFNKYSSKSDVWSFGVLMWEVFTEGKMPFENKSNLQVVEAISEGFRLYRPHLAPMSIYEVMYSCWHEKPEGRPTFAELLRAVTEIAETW
The settings on record: at 1 µM.

For test [12], the target named is T3, Tyrosine-protein kinase TXK (Homo sapiens). The settings on record: at 10 µM.
The target of test [13] is T4, Serine/threonine-protein kinase ULK2 (Homo sapiens) (UniProt Q8IYT8).
T4 sequence (whole entry): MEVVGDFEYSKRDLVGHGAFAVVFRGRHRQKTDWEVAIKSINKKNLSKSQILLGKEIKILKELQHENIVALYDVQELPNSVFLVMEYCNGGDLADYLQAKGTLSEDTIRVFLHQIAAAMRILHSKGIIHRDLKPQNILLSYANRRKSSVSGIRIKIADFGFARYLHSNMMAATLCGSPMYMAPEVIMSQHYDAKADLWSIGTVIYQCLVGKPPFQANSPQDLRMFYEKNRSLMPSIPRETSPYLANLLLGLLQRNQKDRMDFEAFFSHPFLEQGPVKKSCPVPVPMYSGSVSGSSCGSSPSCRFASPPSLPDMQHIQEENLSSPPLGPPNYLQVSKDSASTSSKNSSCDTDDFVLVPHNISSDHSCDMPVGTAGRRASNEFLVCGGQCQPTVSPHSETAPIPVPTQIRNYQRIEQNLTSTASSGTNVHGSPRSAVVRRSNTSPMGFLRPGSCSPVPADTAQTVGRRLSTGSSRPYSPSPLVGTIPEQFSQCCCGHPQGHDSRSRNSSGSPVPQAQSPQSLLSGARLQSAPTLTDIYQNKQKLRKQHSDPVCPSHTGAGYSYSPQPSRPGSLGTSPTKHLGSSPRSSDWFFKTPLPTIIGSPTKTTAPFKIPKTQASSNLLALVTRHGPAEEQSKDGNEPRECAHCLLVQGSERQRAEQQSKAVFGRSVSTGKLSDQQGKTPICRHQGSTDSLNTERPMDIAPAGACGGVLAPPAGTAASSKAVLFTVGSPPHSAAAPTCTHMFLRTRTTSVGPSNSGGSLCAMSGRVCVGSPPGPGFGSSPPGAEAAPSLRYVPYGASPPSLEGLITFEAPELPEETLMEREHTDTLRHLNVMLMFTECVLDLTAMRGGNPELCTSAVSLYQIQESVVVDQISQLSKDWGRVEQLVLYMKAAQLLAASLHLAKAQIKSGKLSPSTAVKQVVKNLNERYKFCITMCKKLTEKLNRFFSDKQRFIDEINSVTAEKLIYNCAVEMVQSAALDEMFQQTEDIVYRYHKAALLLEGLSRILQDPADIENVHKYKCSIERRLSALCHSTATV
The settings on record: at 1 µM.

Test [14] addresses T4, Serine/threonine-protein kinase ULK2 (Homo sapiens). The settings on record: at 10 µM.
The target in test [15] is T5, Serine/threonine-protein kinase ULK3 (Homo sapiens) (UniProt Q6PHR2).
T5 sequence (whole entry): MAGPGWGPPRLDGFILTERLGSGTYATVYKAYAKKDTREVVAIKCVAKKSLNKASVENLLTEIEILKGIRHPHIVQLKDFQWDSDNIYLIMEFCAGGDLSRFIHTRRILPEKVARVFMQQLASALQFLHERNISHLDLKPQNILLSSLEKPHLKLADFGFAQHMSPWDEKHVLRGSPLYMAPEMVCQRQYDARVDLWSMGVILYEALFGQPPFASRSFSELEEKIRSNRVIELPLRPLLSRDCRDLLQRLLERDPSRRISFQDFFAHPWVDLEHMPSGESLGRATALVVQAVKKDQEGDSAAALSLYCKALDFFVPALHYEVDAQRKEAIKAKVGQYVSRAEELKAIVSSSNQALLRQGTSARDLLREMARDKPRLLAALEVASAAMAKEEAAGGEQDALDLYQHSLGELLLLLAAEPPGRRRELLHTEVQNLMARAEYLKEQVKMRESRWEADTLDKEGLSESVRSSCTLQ
The settings on record: at 1 µM.

Test [16] has as its target T5, Serine/threonine-protein kinase ULK3 (Homo sapiens). The settings on record: at 10 µM.
For test [17], the target named is Serine/threonine-protein kinase VRK2 (Homo sapiens) (UniProt Q86Y07). The settings on record: at 1 µM.
Test [18] has the same target. The settings on record: at 10 µM.
For test [19], the target named is Serine/threonine-protein kinase WNK2 (Homo sapiens) (UniProt Q9Y3S1). The settings on record: at 1 µM.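 Also: residual WNK2 kinase activity expressed as percent of uninhibited control, assayed in MOPS buffer at pH 7.0 containing EDTA.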
For test [20], the target named is T6, Testis-specific serine/threonine-protein kinase 2 (Homo sapiens) (UniProt Q96PF2).
T6 sequence (whole entry): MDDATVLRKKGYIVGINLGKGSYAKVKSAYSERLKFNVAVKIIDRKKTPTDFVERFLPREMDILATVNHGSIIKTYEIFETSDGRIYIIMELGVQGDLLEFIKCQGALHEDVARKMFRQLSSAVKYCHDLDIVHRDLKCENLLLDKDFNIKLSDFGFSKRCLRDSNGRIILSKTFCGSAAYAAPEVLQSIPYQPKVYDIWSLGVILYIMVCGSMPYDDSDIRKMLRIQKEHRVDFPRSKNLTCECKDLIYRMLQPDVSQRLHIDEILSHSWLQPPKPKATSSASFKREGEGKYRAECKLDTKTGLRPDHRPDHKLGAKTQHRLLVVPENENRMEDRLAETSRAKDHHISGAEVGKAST
The settings on record: at 10 µM.

Chain of Serine/threonine-protein kinase VRK2 (Homo sapiens) (Q86Y07 whole entry): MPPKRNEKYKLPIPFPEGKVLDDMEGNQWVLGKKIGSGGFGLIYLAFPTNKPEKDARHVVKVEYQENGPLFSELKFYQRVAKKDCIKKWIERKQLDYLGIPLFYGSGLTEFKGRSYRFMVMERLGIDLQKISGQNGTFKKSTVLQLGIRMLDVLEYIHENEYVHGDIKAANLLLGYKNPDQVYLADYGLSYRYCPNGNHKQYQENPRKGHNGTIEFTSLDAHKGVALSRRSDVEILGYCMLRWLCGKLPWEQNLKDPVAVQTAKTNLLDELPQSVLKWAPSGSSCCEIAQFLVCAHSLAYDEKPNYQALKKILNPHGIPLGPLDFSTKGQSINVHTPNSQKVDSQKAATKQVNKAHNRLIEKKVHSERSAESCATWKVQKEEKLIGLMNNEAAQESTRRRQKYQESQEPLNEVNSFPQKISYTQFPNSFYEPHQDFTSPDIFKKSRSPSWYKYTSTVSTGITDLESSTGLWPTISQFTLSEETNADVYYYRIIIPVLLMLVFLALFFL
Chain of High affinity nerve growth factor receptor (Homo sapiens) (P04629 33-796 limits assumed): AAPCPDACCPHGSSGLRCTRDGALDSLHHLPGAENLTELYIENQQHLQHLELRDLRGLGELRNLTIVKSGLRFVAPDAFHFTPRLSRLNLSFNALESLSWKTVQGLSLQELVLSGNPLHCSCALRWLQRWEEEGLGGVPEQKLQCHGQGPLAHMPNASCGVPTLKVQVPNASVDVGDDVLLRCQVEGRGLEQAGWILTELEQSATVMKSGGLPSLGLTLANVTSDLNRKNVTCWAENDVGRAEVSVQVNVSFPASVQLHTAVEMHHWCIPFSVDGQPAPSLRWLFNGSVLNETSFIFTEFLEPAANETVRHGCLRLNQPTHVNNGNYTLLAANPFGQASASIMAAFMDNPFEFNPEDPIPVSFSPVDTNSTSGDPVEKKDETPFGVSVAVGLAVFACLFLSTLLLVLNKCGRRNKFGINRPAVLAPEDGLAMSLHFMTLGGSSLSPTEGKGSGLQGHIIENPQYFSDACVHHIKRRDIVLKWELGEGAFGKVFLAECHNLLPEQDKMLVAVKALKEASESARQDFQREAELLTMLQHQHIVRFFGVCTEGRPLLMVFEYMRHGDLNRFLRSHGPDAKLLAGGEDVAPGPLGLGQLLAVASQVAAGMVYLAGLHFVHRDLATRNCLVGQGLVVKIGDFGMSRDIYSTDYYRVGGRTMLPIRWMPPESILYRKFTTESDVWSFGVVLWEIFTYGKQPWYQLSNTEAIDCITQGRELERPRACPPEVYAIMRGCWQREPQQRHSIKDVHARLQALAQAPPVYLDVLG
Chain of Serine/threonine-protein kinase WNK2 (Homo sapiens) (Q9Y3S1 whole entry): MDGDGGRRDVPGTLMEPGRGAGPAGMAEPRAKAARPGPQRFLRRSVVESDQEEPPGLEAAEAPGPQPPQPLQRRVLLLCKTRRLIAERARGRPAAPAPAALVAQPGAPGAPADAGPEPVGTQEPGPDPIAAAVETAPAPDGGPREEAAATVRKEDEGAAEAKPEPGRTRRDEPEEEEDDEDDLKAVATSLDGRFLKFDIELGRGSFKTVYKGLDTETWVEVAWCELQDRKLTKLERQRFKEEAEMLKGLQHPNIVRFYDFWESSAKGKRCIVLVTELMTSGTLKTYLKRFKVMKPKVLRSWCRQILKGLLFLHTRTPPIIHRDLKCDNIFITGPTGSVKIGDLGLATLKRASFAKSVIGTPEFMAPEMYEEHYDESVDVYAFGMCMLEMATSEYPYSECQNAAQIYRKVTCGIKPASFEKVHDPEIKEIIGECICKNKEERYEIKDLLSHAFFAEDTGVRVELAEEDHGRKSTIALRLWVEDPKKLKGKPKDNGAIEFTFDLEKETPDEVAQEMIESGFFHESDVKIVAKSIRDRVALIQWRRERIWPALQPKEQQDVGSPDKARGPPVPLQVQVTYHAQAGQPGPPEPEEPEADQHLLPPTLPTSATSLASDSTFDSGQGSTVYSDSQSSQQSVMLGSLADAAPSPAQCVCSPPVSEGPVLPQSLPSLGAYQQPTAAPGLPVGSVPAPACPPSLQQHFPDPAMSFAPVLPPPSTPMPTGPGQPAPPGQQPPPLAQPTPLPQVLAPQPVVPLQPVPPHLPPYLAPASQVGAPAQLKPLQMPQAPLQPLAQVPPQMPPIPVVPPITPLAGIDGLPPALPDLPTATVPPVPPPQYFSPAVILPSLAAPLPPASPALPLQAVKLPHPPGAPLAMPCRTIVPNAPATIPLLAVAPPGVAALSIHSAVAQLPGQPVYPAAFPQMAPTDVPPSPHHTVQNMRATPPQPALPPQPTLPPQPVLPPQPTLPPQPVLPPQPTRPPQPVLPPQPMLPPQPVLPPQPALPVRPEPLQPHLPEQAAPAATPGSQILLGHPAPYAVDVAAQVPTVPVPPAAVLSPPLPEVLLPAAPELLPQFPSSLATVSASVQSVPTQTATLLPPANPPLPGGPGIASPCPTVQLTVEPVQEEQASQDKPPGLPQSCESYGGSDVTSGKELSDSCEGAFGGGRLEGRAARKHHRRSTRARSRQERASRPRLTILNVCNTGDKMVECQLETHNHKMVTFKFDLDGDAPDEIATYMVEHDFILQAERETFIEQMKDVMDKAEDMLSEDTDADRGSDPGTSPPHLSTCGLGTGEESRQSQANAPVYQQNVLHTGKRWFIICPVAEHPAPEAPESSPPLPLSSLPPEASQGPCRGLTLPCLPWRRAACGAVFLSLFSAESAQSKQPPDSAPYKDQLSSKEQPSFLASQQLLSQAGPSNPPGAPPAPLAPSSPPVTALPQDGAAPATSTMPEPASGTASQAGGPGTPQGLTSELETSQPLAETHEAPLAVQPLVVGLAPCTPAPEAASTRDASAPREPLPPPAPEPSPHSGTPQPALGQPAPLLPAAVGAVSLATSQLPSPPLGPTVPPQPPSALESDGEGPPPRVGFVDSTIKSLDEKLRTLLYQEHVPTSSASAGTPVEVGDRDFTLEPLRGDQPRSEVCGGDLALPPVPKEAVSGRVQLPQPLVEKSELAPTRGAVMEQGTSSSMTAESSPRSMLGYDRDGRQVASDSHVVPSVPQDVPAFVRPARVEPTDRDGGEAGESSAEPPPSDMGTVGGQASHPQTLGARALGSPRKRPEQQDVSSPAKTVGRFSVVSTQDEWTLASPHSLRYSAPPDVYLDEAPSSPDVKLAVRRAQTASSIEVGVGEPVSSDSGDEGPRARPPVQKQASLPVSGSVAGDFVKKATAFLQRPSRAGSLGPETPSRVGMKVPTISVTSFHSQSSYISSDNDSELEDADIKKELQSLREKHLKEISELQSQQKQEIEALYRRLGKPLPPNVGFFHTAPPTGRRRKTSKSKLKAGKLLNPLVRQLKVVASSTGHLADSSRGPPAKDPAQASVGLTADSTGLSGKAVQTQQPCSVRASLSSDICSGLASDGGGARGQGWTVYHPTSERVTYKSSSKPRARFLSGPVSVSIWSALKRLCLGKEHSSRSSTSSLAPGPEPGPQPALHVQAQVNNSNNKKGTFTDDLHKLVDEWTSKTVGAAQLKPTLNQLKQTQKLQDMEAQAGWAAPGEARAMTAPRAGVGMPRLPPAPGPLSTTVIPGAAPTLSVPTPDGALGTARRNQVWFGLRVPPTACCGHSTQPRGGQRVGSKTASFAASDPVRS
Chain of Angiopoietin-1 receptor (Homo sapiens) (Q02763 whole entry): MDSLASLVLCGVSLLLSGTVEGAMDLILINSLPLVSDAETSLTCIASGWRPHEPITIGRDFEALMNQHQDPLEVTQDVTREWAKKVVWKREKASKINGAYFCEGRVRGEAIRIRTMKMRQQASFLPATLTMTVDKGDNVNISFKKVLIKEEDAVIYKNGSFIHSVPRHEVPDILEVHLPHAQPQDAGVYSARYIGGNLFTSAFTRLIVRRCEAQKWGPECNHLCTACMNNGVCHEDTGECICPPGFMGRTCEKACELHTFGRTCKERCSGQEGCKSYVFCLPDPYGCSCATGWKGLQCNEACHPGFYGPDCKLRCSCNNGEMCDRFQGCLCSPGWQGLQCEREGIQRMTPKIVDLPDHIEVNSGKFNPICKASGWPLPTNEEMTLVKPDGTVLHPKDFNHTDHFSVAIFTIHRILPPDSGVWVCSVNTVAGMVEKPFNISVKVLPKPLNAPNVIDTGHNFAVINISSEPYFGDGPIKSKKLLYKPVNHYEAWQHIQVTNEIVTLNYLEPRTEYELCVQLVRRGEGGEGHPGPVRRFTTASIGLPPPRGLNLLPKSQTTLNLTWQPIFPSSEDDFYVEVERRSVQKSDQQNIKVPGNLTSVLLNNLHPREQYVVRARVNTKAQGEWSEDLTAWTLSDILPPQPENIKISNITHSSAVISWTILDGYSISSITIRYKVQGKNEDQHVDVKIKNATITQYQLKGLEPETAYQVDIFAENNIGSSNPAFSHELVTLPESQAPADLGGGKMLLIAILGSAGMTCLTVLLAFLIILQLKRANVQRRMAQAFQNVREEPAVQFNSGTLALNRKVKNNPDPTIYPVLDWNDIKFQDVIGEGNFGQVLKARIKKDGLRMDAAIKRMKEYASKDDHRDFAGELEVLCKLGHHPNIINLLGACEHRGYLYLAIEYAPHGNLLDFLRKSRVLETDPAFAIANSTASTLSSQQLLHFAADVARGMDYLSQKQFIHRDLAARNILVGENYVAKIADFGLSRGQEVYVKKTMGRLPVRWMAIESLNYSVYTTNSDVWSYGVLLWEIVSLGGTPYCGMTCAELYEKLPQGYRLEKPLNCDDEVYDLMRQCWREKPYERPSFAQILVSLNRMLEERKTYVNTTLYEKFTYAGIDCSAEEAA

On to `O=C(CCCc1ccc(-c2ccccc2F)cc1)Nc1ccc(O)cc1`, for which the residual activity in test [1] was determined as 103%; in test [2] it was 99%; in [3] it was 93%; in test [4], 79%; in test [5] it was 83%; in test [6], 96%. Further, the residual activity stood at 102% in test [7]; 54% in test [8]; 93% in test [9]; 100% in test [10]; 99% in [11]; 89% in test [12]. Also, the residual activity in test [13] was 112%; in test [14], 98%; in test [15] it was 101%; in test [16] it was 95%; in test [17] it was 102% (inactive); in test [18], 96%. For the same compound, in [19], the residual activity is 104% (inactive).
For the compound `NC(=O)Nc1sc(-c2ccc(F)cc2)cc1C(N)=O`, the residual activity in test [1] is 62%; in test [2] it was 27%; in test [20], 54%; in test [5], 82%; in [6] it was 21%; in test [9], 27%. Further, the residual activity in test [10] is 2%; in test [13] it was 86%; in test [14] it was 36%; in test [15] it was 69%; in test [16] it was 24%; in test [17] it was 95% (inactive). In test [18], the residual activity worked out at 52%.
For the compound `O=c1cc(N2CCOCC2)oc2c1ccc1ccccc12`, the residual activity came out at 101% in [1]; 82% in test [2]; 78% in test [20]; 93% in [3]; 96% in [4]; 81% in test [5]. Besides, the residual activity in [6] is 97%; in [7], 106%; in [10], 102%; in test [11], 90%; in test [12], 85%; in [13], 102%. Besides, the residual activity in test [14] was 88%; in test [15], 106%; in [16], 94%; in test [17], 105% (inactive); in test [18] it was 90%; in [19] it was 110% (inactive).
Turning to `COc1cc2c(cc1OC)-c1n[nH]c(Nc3cccc(F)c3)c1C2`, the residual activity worked out at 77% in [1]; 68% in test [2]; 63% in [3]; 18% in test [4]; 74% in [6]; 69% in [7]. In addition, the residual activity in [8] stood at 6%; in test [9], 56%; in [10] it was 31%; in test [11], 64%; in test [12], 20%; in test [15] it was 98%. The values for the residual activity in test [16] and in [19] were 72% and 78% (inactive), respectively.
As to `CCCC(=O)Oc1ccc2[nH]c(C(=O)c3cc4ccccc4[nH]3)cc2c1`, the residual activity in [1] was 93%; in test [2], 82%; in test [20], 96%; in test [3], 85%; in test [4], 94%; in test [5], 78%. For the same compound, the residual activity came out at 49% in [6]; 87% in test [7]; 87% in test [8]; 13% in test [10]; 102% in test [11]; 82% in test [12]. Further, the residual activity is 103% in test [13]; 97% in [14]; 105% in [15]; 85% in test [16]; 105% (inactive) in test [17]; 84% in [18].
Take `Cn1c2ccccc2c2c3c(c4c5ccccc5n(CCC#N)c4c21)CNC3=O`: the residual activity came out at 12% in [1]; 10% in [2]; 40% in [20]; 4% in test [3]; 9% in test [4]; 0% in test [7]. The residual activity in [8] was -1%; in test [9], 44%; in test [10], -12%; in [11], 8%; in [12], 8%; in test [13] it was 99%. The residual activity in [15] is 39%; in test [16], 16%; in [17], 97% (inactive); in test [19] it was 97% (inactive).
